In all, about 340,000 compounds went through this assay and about 1,200 (0.35%) were called active. Shown is part of a subset that was picked to be rich in actives. A number with no mark means an inactive call. No stated cut-off is given here; in the data, active means inhibition above about 52%; inactive means the rest.
Assay: suppresses PrP 5' UTR mRNA reporter expression (AID 488862); further: 0 = median of the neutral control wells
Conditions: cell-based PrP 5' UTR mRNA reporter, plate reader; active compounds read high; concentration not given here

Row | Structure (SMILES) | inhibition
1 | O=[N+]([O-])c1ccc(C=NN=Cc2ccc([N+](=O)[O-])cc2)cc1 | -32.5%
2 | COc1ccc(/C=C/c2noc(-c3ccccc3OC(C)=O)n2)cc1 | -28.8%
3 | O=C(O)CCCCCNc1ncnc2ccc(Br)cc12 | 6.38%
4 | COc1ccc(-c2nc(-c3ccccc3)no2)c(OC)c1 | 66.6% (active)
5 | NC(=O)c1ccc(NC(=O)COC(=O)c2ccc([N+](=O)[O-])cc2)cc1 | 61.8% (active)
6 | O=C(CSC1c2ccccc2-c2ccccc21)N/N=C/c1ccccc1 | 9.76%
7 | CCN(CCn1cccn1)C(=O)CC1C(=O)NCCN1Cc1cccc(OC)c1OC (stereo not drawn) | -9.29%
8 | COCC(C)n1c(C)cc(C(=O)CSc2cc(C)c3ccccc3n2)c1C (stereo not drawn) | -11.2%
9 | COc1ccccc1Nc1nnc(SC(C)C(=O)NC2CC2)s1 (stereo not drawn) | 2.27%
10 | C/C(=N/NC(=O)CN1CCN(S(=O)(=O)c2ccc(Br)cc2)CC1)c1ccncc1 | -9.51%
11 | CC(=O)c1ccc(Oc2cc(C)nc(-n3nc(C)cc3C)n2)cc1 | 63.6% (active)
12 | Cc1cc(C(=O)CCC(=O)NNC(=O)c2ccccc2O)c(C)s1 | 4.28%
13 | COc1cccc2c1C(=O)c1c(O)c3c(c(O)c1C2=O)CC(O)(C(C)=NNC(=O)c1ccc(Cl)c(Cl)c1)CC3OC1CC(N)C(O)C(C)O1 (stereo not drawn) | 81% (active)
14 | CNC(=S)N1CCN(c2ccccn2)CC1 | 2.28%
15 | COc1ccc(S(=O)(=O)Nc2cc(C)on2)cc1NC(C)=O | -6.37%
16 | NS(=O)(=O)c1ccc(CNC(=O)c2ccc(Cl)cc2[N+](=O)[O-])cc1 | -4.62%
17 | CCCNC(=O)C1CC(=O)N(c2ccc(OCC(=O)Nc3cccc(C)c3C)cc2)C1 (stereo not drawn) | -2.71%
18 | COc1cccc(-n2c(=S)[nH]c3c(oc4ccccc43)c2=O)c1 | -5.49%
19 | Cn1c(SCC(=O)NC2CCCCC2)nnc1-c1cc2ccccc2o1 | -18.5%
20 | Cc1nc(C(=O)NCc2ccccc2)sc1C1(C)CC(c2cccnc2)=NO1 (stereo not drawn) | -16.5%
21 | C/C(=N\NC(=O)c1cc2c(s1)CCC(C)C2)c1cccnc1 (stereo not drawn) | 55.4% (active)
22 | O=C(C1=C[C@H](c2ccc(C(F)(F)F)cc2)C[C@H](OCc2ccc(CO)cc2)O1)N1CCN(Cc2ccccc2)CC1 | -14.3%
23 | CCOC(=O)N1CCN(C(=O)COCc2cc(-c3ccc4c(c3)OCO4)on2)CC1 | -11.7%
24 | O=C(CSCc1ccccc1)N1CCc2ccccc21 | -80.4%

Row | Structure (SMILES) | inhibition
25 | CCOC(=O)c1cc2sccc2n1Cc1ccc(C#N)cc1 | -13.3%
26 | CS(=O)(=O)N1CCN(C(=O)c2cc3ccccc3oc2=O)CC1 | -9.85%
27 | COc1ccc(C(C)=O)cc1CSc1nc2nc(C)cc(C)n2n1 | 3.27%
28 | CC(C)CC(CC(C)C)=NNC(=O)c1ccc(CSc2nncn2C)cc1 | -20.2%
29 | CN=C1SC(C(=O)O)CC(=O)N1C (stereo not drawn) | -12.6%
30 | C[C@]12CCC3C(CC[C@H]4[C@H](O)[C@H](O)CC[C@]34C)C1CCC2=O (stereo partly drawn) | -23.5%
31 | Cc1ccc(C(c2sc3nc(C)nn3c2O)N2CCN(c3ccccc3)CC2)cc1 (stereo not drawn) | -16.6%
32 | Cc1ccc(Cc2cnc(N)s2)o1 | -14.5%
33 | CCOc1ccc(N/C=C/C(=O)c2ccccc2)cc1 | -1.68%
34 | COc1ccccc1N1CCN(C(=O)c2cc(=O)c3cc(C)cc(C)c3o2)CC1 | 72.6% (active)
35 | CC1CCc2sc(C(=O)N/N=C/C3CCCCC3)cc2C1 (stereo not drawn) | 1.9%
36 | CCOCCN(C=O)c1cccc(OC)c1 | -5.07%
37 | C/C(CC(=O)Nc1ccc(C)cc1C)=N\NC(=O)C(C)C | -21%
38 | COC(=O)c1cc(S(=O)(=O)NC2CCN(Cc3ccccc3)CC2)cn1C | -8.61%
39 | COc1ccc(OC)c(NC(=O)c2sc3nc(C)cc(C)c3c2N)c1 | -9.33%
40 | OCCC1CN(Cc2ccc3nsnc3c2)CCN1C1CCCC1 (stereo not drawn) | -10%
41 | C[N+](C)(C)CCOP(=O)([O-])OC[C@H](O)CO | -9.94%
42 | CC(C)(C)C1CCc2c(sc3nc(SCC(N)=O)nc(N)c23)C1 (stereo not drawn) | 67.4% (active)
43 | C/C(=C(\C#N)C(=O)NCCCN1CCOCC1)N(C)C | -31.6%
44 | O=C(CN1C2CCC1CC(NC(=O)C1CC1)C2)NCc1ccccc1 (stereo not drawn) | -21.6%
45 | CCCc1ccc(OCC(O)CN2CCN(CCO)CC2)cc1 (stereo not drawn) | -4.25%
46 | Nc1nc(SCC(=O)NCCN2CCOCC2)nc2sc3c(c12)CCC3 | -29.6%
47 | CCOc1ccc(C(=O)CCC(=O)NC2=NCCS2)cc1 | -27.4%
48 | Cc1nc2nc(COc3ccccc3)[nH]n2c(=O)c1Cc1ccccc1 | -6.88%

Row | Structure (SMILES) | inhibition
49 | CCn1c(SCC(=O)NC2CC2)nnc1-c1ccccc1OC | 3.39%
50 | O=C1Nc2cc(C(=O)N3CCN(c4ccc(F)cc4)CC3)ccc2NC1CSCc1cccc(F)c1 (stereo not drawn) | -17.6%
51 | Cc1cccc([C@H]2[C@@H]3C=CC[C@@H](C)[C@@H]3C(=O)N2Cc2ccccc2)c1 | -11.5%
52 | COc1cc2c(cc1OC)CN(C(=O)c1cc(=O)c3ccccc3o1)CC2 | -36.4%
53 | CCOC(=O)C1=C(N)N(c2ccc(C)cc2)C2=C(C(=O)CCC2)C1c1cccs1 (stereo not drawn) | -23.6%
54 | COc1ccc(OCC(=O)N2CCN(C(=O)c3cccs3)CC2)cc1 | -6.1%
55 | CN(c1ccc2nc3ccccc3c(=O)n2n1)C1CCCCC1 | 78.1% (active)
56 | O=C(C1=C[C@H](c2coc3ccccc3c2=O)C[C@H](OCc2ccc(CO)cc2)O1)N1CCN(Cc2ccccc2)CC1 | 81.9% (active)
57 | c1ccc(-n2ncc(-c3nn[nH]n3)n2)cc1 | -12.7%
58 | O=c1oc2ccccc2cc1-c1cn(-c2ccccc2)c(=S)[nH]1 | 65.9% (active)
59 | CC(=O)N1CCc2cc(S(=O)(=O)Nc3ccccc3N3CCN(C)CC3)ccc21 | -36.7%
60 | CSc1nc(N(C)NC(=O)c2cccc(C)c2)c2ccccc2n1 | 30.9%
61 | O=C(Nc1ccc(N2CCN(C(=O)C3CC3)CC2)cc1)c1cccs1 | -16.9%
62 | CC1=NCCN1S(=O)(=O)c1cccc([N+](=O)[O-])c1 | -44.4%
63 | O=C(c1cc2sccc2n1Cc1ccc(F)cc1)N1CCc2ccccc21 | -33%
64 | CC(C)(C)C1CCC(C(=O)Nc2cccnc2)CC1 (stereo not drawn) | -7.89%
65 | O=C(CCn1c(=O)oc2ccccc21)Nc1ccon1 | -14.3%
66 | COC(=O)c1ccccc1NC(=O)CN(Cc1ccccc1)S(C)(=O)=O | -21.1%
67 | CCOc1ccc(Br)cc1S(=O)(=O)Nc1ccc(S(=O)(=O)Nc2cc(C)on2)cc1 | -17.7%
68 | CN(C)C(=S)N=c1ssc(=S)n1Cc1ccco1 | 13.6%
69 | O=C1/C(=C\c2ccc([N+](=O)[O-])cc2)CS(=O)(=O)C/C1=C/c1ccc([N+](=O)[O-])cc1 | 71.1% (active)
70 | O=C(Nc1ccc([N+](=O)[O-])cc1)OCCc1ccccn1 | -55.9%
71 | Cn1c(=S)sc2ccc3ccccc3c21 | -8.89%
72 | COc1ccc(N(C(=O)c2ccc(C)cc2)S(=O)(=O)c2cccs2)cc1 | -6.19%

Row | Structure (SMILES) | inhibition
73 | COc1ccccc1-c1nnc2n1N=C(c1ccc(OC(F)F)c(OCC3CC3)c1)CS2 | -3.8%
74 | CC(C)c1csc(CN2CCC(CO)(Cc3ccccc3)CC2)n1 | -13.8%
75 | CCCCNCCS(=O)(=O)NCc1ccccc1 | -9.61%
76 | COc1cc([N+](=O)[O-])ccc1NC(=S)N1CCN(c2ccccn2)CC1 | 60.8% (active)
77 | COc1cccc(/C=N\Nc2nncc(-c3ccccc3)n2)c1 | -63.5%
78 | CCN1CCN(c2nc(Nc3cc(OC)ccc3OC)nc(Nc3cc(OC)ccc3OC)n2)CC1 | -23.7%
79 | COc1ccccc1CNS(=O)(=O)c1ccc(C)cc1 | -15.1%
80 | c1c2c(cc3sc(N4CCCCC4)nc13)OCCO2 | 76.1% (active)
81 | O=c1c2ccccc2cnn1Cc1n[nH]c(=S)n1-c1ccccc1F | -33.3%
82 | CC(=O)OC1C2(CC3N4C(=O)C5(CO)SSC4(CC31O)C(=O)N5C)OC(C)C(C)(C)C2=O (stereo not drawn) | 96.4% (active)
83 | CC(=O)Nc1ccc(C(=O)Nc2cc(S(=O)(=O)N3CCOCC3)ccc2N2CCOCC2)cc1 | 2.41%
84 | N#C/C=C\Oc1ccc(Cl)cc1N | -13%
85 | O=C(CSc1ncnc2sccc12)N1CCN(C(=O)c2cccs2)CC1 | 87.3% (active)
86 | COc1cc(C=NNC(=O)c2cccnc2)ccc1OC(=O)c1ccccc1F | -15.7%
87 | COc1ccc(OC)c(-c2csc(-c3cccs3)n2)c1 | 4.49%
88 | CC(C)C(NC(=O)OCc1ccccc1)C(=O)OCC(=O)N1C(C)CCCC1C (stereo not drawn) | -20.8%
89 | CC12CCC3C(CCC4CC(=O)CCC43C)C1CC(=NO)C2=O (stereo not drawn) | 52% (active)
90 | CN(CCO)c1ccc(/C=N/Nc2nncc3ccccc23)cc1 | 79.8% (active)
91 | NC(=O)CC(NC(=O)Cc1ccc(Br)cc1)c1ccc(NC2CC3CCC2C3)c([N+](=O)[O-])c1 (stereo not drawn) | -22.9%
92 | CN(NC(=O)c1ccccc1F)c1nc(C(F)(F)F)nc2ccccc12 | 61.9% (active)
93 | Cc1nonc1C(=O)N/N=C/c1ccc(O)cc1 | -28.8%

From PubChem BioAssay AID488862 (Broad Institute, 2010)
